For one assay, the target named is CRTAM. Description: pooled miR-30 sensor sort-seq; sequence = guide strand. The conditions noted are these: shRNA.
In turn, TTGAATGTTGTACATTTTCCTT registered a sensor-assay potency score (higher = more potent) of -1.1.
As for TTGACCTTGATCTGTAACTTTC, the sensor-assay potency score (higher = more potent) was -1.09.
The sequence TTTGCTTCTGAGTACAACTTTG came in with a sensor-assay potency score (higher = more potent) of -0.892.
On to TTTGTGATGTAGTTCATGCAAC, for which the sensor-assay potency score (higher = more potent) is -0.216.
The same measure, in the same setting: as for TTAAACTACAAGCTTTATGTGC, the figure is -0.391; as for TTTTCTTTCTTGCCAGTCCTAA, -0.265; as for TTAGCTGCTCACACTGACCCTG, -0.252.
Sequence TAGCTGCTCACACTGACCCTGA had a sensor-assay potency score (higher = more potent) of -0.659.
As for TTGATCTGTAACTTTCTAGTGT, the sensor-assay potency score (higher = more potent) worked out at 0.218.
Consider TTTTGCTTTCTGATAACTGAAG, for which the sensor-assay potency score (higher = more potent) was -1.15.
As for TAGTATTACATTTCTTCCCATC, the sensor-assay potency score (higher = more potent) was -0.999.

A further assay addresses CRX. The description is as above. To be noted: shRNA.
As for TTGATCTTCAGAGCCACCTCCT, the sensor-assay potency score (higher = more potent) was -0.746.
Regarding TAGGTGAATTTCCAGGTGCCCG, the sensor-assay potency score (higher = more potent) is -1.41.
Consider TGATCCTTGTAGTCCAGAGGGT, for which the sensor-assay potency score (higher = more potent) was -0.793.
TGTAAGCTGAACACCGAGCTGT returned a sensor-assay potency score (higher = more potent) of 0.575.
On the same count and under the same terms, next, TGAGAGAATCACTAGGACCTGT: -0.0623; TTGTAGGTGAATTTCCAGGTGC: -0.434.
TTTGGTTTGACTTCTTCTTGGA: the sensor-assay potency score (higher = more potent) was determined as 0.763.
On the same count and under the same terms, next, TGAACCAAACCTGAACCCTGGA: -0.615.
On the same count and under the same terms, as for ACTCTGATCCTTGTAGTCCAGA, the figure is -1.36; as for AATTCCAAGCTATCCACGGGGC, -0.328.
Take AATAGGAGCTCGGAGACCCATA: the sensor-assay potency score (higher = more potent) is -1.54.
Still for that read-out and setting: as for TTTGACTTCTTCTTGGAGCAAG, the figure is -0.501; as for TAGACGTCTGGGTACTGGGTCT, -0.0426; as for TTCTGAAGCCTGGAGCTCGTGG, -0.966.
Regarding TAGCTCTGGCCTGATAGGGAGG, the sensor-assay potency score (higher = more potent) was -0.851.
On the same count and under the same terms, as for TTGTAGTCCAGAGGGTCCATGG, the figure is -1.32.
Still for that read-out and setting: as for TGTAGGAATCTGAGATGCCCAG, the figure is -0.841; as for TTGAACCAAACCTGAACCCTGG, -0.194.
Same read-out and setting: next, TTGGTTTGACTTCTTCTTGGAG: -0.00294.
Sequence TTTCTCAGGAATGCCATCCCGG displayed a sensor-assay potency score (higher = more potent) of -0.63.
Consider TTCAGAGCCACCTCCTCACGGG, for which the sensor-assay potency score (higher = more potent) is -0.313.
On the same count and under the same terms, next, TAGGTCATGGCATAGGGGGCGG: -1.09.

For another assay, the target named is CRYGS. The assay is described as above. The conditions noted are these: shRNA.
Take TACAGGAGTGGATCTCTCGCAT: the sensor-assay potency score (higher = more potent) is -0.237.
Consider TTACAGGAGTGGATCTCTCGCA, for which the sensor-assay potency score (higher = more potent) is 0.0996.
Turning to TCGGTGGTTTCATACATCTGAC, the sensor-assay potency score (higher = more potent) was -1.43.
As to TCGCAATCACAGTCATAGCGAC, the sensor-assay potency score (higher = more potent) is -1.06.
Same read-out and setting: next, TTTTTGTCTTCATAGAAAGTAA: -0.778; TGATGGAAGGGCAATCTTCGGT: -1.06.
Same read-out and setting: next, TTTGTCTTCATAGAAAGTAATC: -1.62.

(Values after the OligoGym collection.)
Note: reference of the scale not given here.
